Source: PubChem BioAssay AID1159580 (chemical genetic matrix, 2015)
Hit rate of the full screen: of about 5,500 compounds, about 2,000 (36%) were called active. Inconclusive results (about 18%) are left out. No stated cut-off is given here; in the data, active means normalized growth mostly below about 0.91 (no sharp cut-off); inconclusive means no clear call, values can overlap the other calls; inactive means mostly above about 0.92. Some of the results follow.

Experiment: chemical genetic growth profiling, strain panel (AID 1159580);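 further: tested at 20 µM; growth read once vehicle control cultures reached saturation at 30 °C; 1 = growth at the plate median or of vehicle wells; lower values mean less growth of the strain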
Settings: S. cerevisiae deletion strains, growth OD
[1] = locus YAL021C, strain ccr4, hits give low values
[2] = locus YAL026C, strain drs2, hits give low values
[3] = locus YAL030W, strain snc1, hits give low values
[4] = locus YBL061C, strain skt5, hits give low values
[5] = locus YBR009C, strain hhf1, hits give low values
[6] = locus YBR023C, strain chs3, hits give low values
[7] = locus YBR171W, strain sec66, hits give low values
[8] = locus YBR231C, strain swc5, hits give low values
[9] = locus YBR279W, strain paf1, hits give low values
[10] = locus YCL011C, strain gbp2, hits give low values
[11] = locus YCL016C, strain dcc1, hits give low values
[12] = locus YCL069W, strain vba3, hits give low values
[13] = locus YCR088W, strain abp1, hits give low values
[14] = locus YDL005C, strain med2, hits give low values
[15] = locus YDL040C, strain nat1, hits give low values
[16] = locus YDR001C, strain nth1, hits give low values
[17] = locus YDR069C, strain doa4, hits give low values
[18] = locus YDR137W, strain rgp1, hits give low values
[19] = locus YDR159W, strain sac3, hits give low values
[20] = locus YDR297W, strain sur2, hits give low values
[21] = locus YDR334W, strain swr1, hits give low values
[22] = locus YDR335W, strain msn5, hits give low values
[23] = locus YDR392W, strain spt3, hits give low values
[24] = locus YEL003W, strain gim4, hits give low values
[25] = locus YEL037C, strain rad23, hits give low values
[26] = locus YEL061C, strain CIN8 (second series), hits give low values
[27] = locus YER015W, strain faa2, hits give low values
[28] = locus YER016W, strain bim1, hits give low values
[29] = locus YER111C, strain swi4, hits give low values
[30] = locus YER155C, strain BEM2 (second series), hits give low values
[31] = locus YFR010W, strain ubp6, hits give low values
[32] = locus YGL167C, strain pmr1, hits give low values
[33] = locus YGL173C, strain kem1, hits give low values
[34] = locus YGL227W, strain vid30, hits give low values
[35] = locus YGL240W, strain doc1, hits give low values
[36] = locus YGL253W, strain hxk2, hits give low values
[37] = locus YHR013C, strain ard1, hits give low values
[38] = locus YHR027C, strain rpn1, hits give low values
[39] = locus YHR030C, strain SLT2, hits give low values
[40] = locus YHR079C, strain IRE1, hits give low values
[41] = locus YHR142W, strain chs7, hits give low values
[42] = locus YJL092W, strain hpr5, hits give low values
[43] = locus YJL095W, strain BCK1 (second series), hits give low values
[44] = locus YJL095W, strain BCK1, hits give low values
[45] = locus YJL115W, strain asf1, hits give low values
[46] = locus YJL129C, strain trk1, hits give low values
[47] = locus YJL154C, strain vps35, hits give low values
[48] = locus YJL164C, strain tpk1, hits give low values
[49] = locus YJL166W, strain qcr8, hits give low values
[50] = locus YJR066W, strain TOR1, hits give low values
[51] = locus YKL160W, strain elf1, hits give low values
[52] = locus YKR026C, strain gcn3, hits give low values
[53] = locus YKR091W, strain srl3, hits give low values
[54] = locus YLL001W, strain dnm1, hits give low values
[55] = locus YLL026W, hits give low values
[56] = locus YLL041C, strain sdh2, hits give low values
[57] = locus YLR027C, strain aat2, hits give low values
[58] = locus YLR113W, strain HOG1, hits give low values
[59] = locus YLR221C, strain rsa3, hits give low values
[60] = locus YLR258W, strain gsy2, hits give low values
[61] = locus YLR262C, strain YPT6 (second series), hits give low values
[62] = locus YLR320W, strain mms22, hits give low values
[63] = locus YLR342W, strain FKS1, hits give low values
[64] = locus YLR357W, strain rsc2, hits give low values
[65] = locus YLR370C, strain arc18, hits give low values
[66] = locus YLR384C, strain iki3, hits give low values
[67] = locus YML120C, strain ndi1, hits give low values
[68] = locus YMR058W, strain fet3, hits give low values
[69] = locus YMR125W, strain sto1, hits give low values
[70] = locus YMR129W, hits give low values
[71] = locus YMR205C, strain PFK2, hits give low values
[72] = locus YMR231W, strain pep5, hits give low values
[73] = locus YNL071W, strain lat1, hits give low values
[74] = locus YNL183C, strain NPR1, hits give low values
[75] = locus YNL209W, strain ssb2, hits give low values
[76] = locus YNL248C, strain rpa49, hits give low values
[77] = locus YNL322C, strain KRE1 (second series), hits give low values
[78] = locus YNR049C, strain mso1, hits give low values
[79] = locus YOR001W, strain rrp6, hits give low values
[80] = locus YOR070C, strain gyp1, hits give low values
[81] = locus YOR080W, strain dia2, hits give low values
[82] = locus YOR083W, strain WHI5, hits give low values
[83] = locus YOR106W, strain vam3, hits give low values
[84] = locus YOR231W, strain MKK1, hits give low values
[85] = locus YOR265W, strain rbl2, hits give low values
[86] = locus YOR270C, strain vph1, hits give low values
[87] = locus YOR290C, strain snf2, hits give low values
[88] = locus YPL051W, strain arl3, hits give low values
[89] = locus YPL078C, strain atp4, hits give low values
[90] = locus YPL106C, strain sse1, hits give low values
[91] = locus YPL240C, strain hsp82, hits give low values
[92] = locus YPL256C, strain CLN2, hits give low values

Measured: normalized growth

Nc1ncn[nH]1
inactive: [1] 0.986 | [2] 1.02 | [3] 1.02 | [4] 1.02 | [5] 1.04 | [6] 1.02 | [7] 1.02 | [8] 1.02 | [9] 1.02 | [10] 1.02 | [11] 1.02 | locus YCL061C, strain MRC1, hits give low values 1.02 | [12] 1.02 | [13] 1.02 | [14] 1.02 | [15] 1.02 | [16] 1.02 | [17] 1.03 | [18] 1 | [19] 1.05 | locus YDR195W, strain ref2 1.01 | [20] 1.01 | [21] 1.02 | [22] 1.02 | [23] 0.966 | [24] 1.02 | [25] 1.02 | [26] 1.01 | [27] 1.02 | [28] 1.03 | [29] 1.02 | [30] 1.04 | [31] 1.02 | [32] 1.02 | [33] 1.02 | [34] 1.02 | [35] 1.05 | [36] 1.01 | [37] 1.01 | [38] 1.02 | [39] 0.995 | [40] 1 | [41] 0.97 | [42] 1.02 | [43] 1.02 | [44] 0.967 | [45] 1.02 | [46] 1 | [47] 1.02 | [48] 1 | [49] 1.01 | locus YJL187C, strain SWE1, hits give low values 1.02 | [50] 0.923 | [51] 0.974 | [52] 1.01 | [53] 1.02 | [54] 1.03 | [55] 1.01 | [56] 1.02 | [57] 1.01 | [58] 0.985 | [59] 0.995 | [60] 1.03 | [61] 1 | [62] 1.03 | [63] 1.01 | [64] 1.06 | [65] 1.01 | [66] 1 | [67] 0.997 | [68] 1.02 | [69] 1.05 | [70] 1.01 | [71] 1.05 | [72] 1.02 | [73] 1.01 | [74] 0.933 | [75] 1.01 | [76] 0.985 | [77] 1 | [78] 1.02 | [79] 1 | [80] 1.03 | [81] 1.02 | [82] 0.979 | [83] 0.987 | [84] 0.988 | [85] 1.01 | [86] 1.02 | [87] 0.982 | [88] 0.988 | [89] 0.982 | [90] 1.05 | [91] 1.02 | [92] 0.96

O=C(O)[C@@H]1CCN1
inactive: locus YAL040C, strain CLN3, hits give low values 1.01 | locus YDR363W, strain ESC2, hits give low values 0.998 | locus YER002W, strain NOP16, hits give low values 0.998 | locus YGR078C, strain PAC10, hits give low values 1.01 | locus YGR229C, strain SMI1, hits give low values 0.984 | locus YMR263W, strain SAP30, hits give low values 0.998 | locus YMR307W, strain GAS1, hits give low values 0.992 | locus YNL153C, strain GIM3, hits give low values 0.996 | locus YNL175C, strain NOP13, hits give low values 1.01 | locus YNL197C, strain WHI3, hits give low values 1.02 | locus YNL224C, strain SQS1, hits give low values 0.963 | locus YOR083W, strain WHI5 (second series), hits give low values 1 | locus YPL055C, strain LGE1, hits give low values 0.996 | locus YPL241C, strain CIN2, hits give low values 1.01

CCOC(=O)n1ccn(C)c1=S
inactive: [1] 0.987 | [2] 0.996 | [3] 0.994 | [4] 1.01 | [5] 0.946 | [6] 1.01 | [7] 0.98 | [8] 0.984 | [9] 1 | [10] 0.997 | [11] 1.03 | [12] 0.984 | [13] 0.99 | [14] 0.99 | [15] 0.985 | [16] 0.982 | [17] 0.994 | [18] 0.96 | [19] 0.881 | locus YDR195W, strain ref2 0.976 | [20] 1 | [21] 0.961 | [22] 1.01 | [23] 0.939 | [24] 0.972 | [25] 0.974 | [26] 0.966 | [27] 0.982 | [28] 1.06 | [29] 0.994 | [30] 0.961 | [31] 0.955 | [32] 0.97 | [33] 0.975 | [34] 0.985 | [35] 0.995 | [36] 0.998 | [37] 1.02 | [38] 0.997 | [39] 1.02 | [40] 1.01 | [41] 1.01 | [42] 0.987 | [43] 0.99 | [44] 1.01 | [45] 0.963 | [46] 0.974 | [47] 0.977 | [48] 0.979 | [49] 0.986 | [50] 0.988 | [51] 1.04 | [52] 0.97 | [53] 0.99 | [54] 0.951 | [55] 0.986 | [56] 0.988 | [57] 0.999 | [58] 0.999 | [59] 0.967 | [60] 1 | [61] 0.929 | [62] 0.931 | [63] 1.01 | [64] 0.99 | [65] 0.998 | [66] 0.981 | [67] 0.974 | [68] 0.991 | [69] 0.971 | [70] 0.979 | [71] 0.983 | [72] 0.988 | [73] 0.98 | [74] 0.971 | [75] 0.985 | [76] 1.04 | [77] 1.01 | [78] 0.999 | [79] 0.949 | [80] 1.01 | [81] 0.998 | [82] 1.01 | [83] 1.02 | [84] 1.02 | [85] 0.988 | [86] 1.02 | [87] 1.05 | [88] 1.06 | [89] 1.05 | [90] 1.04 | [91] 0.994 | [92] 0.98
